# Laboratory results reported in the supplement of paper PMC3334620.
# Whole data set: some 33,000 sequences, median “E-score (-0.5 to 0.5)” near -0.043, cut for the highest 2% near 0.37. For the sample, the highest values were picked, then their nearest neighbours and some sequences at random.
# Target: T1, Upc2 (UniProt Q12151)
# T1 sequence: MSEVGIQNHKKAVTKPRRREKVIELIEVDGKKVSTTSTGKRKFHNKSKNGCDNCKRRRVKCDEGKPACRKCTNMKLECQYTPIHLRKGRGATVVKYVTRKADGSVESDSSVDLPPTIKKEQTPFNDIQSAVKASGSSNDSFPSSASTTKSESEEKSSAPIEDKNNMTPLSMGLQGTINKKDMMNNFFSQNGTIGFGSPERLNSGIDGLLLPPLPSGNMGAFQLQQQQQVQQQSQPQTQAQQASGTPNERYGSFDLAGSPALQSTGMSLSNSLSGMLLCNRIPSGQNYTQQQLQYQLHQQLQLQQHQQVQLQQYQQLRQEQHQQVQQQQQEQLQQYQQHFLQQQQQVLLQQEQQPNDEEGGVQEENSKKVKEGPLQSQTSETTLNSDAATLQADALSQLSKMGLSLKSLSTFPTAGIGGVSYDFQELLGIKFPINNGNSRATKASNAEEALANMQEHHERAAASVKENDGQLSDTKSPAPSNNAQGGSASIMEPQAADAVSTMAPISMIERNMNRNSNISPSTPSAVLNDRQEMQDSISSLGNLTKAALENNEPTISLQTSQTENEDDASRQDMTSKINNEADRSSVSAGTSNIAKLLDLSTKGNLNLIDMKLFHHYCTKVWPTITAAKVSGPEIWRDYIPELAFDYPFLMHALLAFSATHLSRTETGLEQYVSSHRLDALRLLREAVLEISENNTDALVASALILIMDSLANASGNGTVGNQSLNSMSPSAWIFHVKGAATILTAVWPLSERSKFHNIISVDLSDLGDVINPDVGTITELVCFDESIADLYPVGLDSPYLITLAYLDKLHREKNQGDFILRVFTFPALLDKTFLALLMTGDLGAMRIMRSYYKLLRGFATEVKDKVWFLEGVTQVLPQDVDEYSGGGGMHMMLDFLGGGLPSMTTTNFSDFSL
# Test: PBM E-score (8-mer binding enrichment) (E-score (-0.5 to 0.5)); higher = stronger / more preferred TF binding
# Settings: protein concentration: 200 nM; construct: GST-full length
# Description: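 Universal 'all 10-mer' protein binding microarrays (Agilent AMADID 015681) probed with GST-tagged S. cerevisiae TFs (full-length or DBD) made by in vitro transcription/translation (PURExpress), about 100-200 nM. Bound TF was detected with fluorescent anti-GST. Each ungapped 8-mer (which stands for itself and its reverse complement) is scored by the PBM enrichment score (E-score), a modified Wilcoxon-Mann-Whitney statistic from -0.5 to +0.5, computed with the Universal PBM Analysis Suite. Scale: above 0.35 generally sequence-specific binding.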
row,Sequence,PBM E-score
1,CCGGCTAA,-0.199
2,ATAAACGG,0.434
3,GTCCCGTA,0.25
4,AACGAAGT,0.415
5,CGTTCGAA,0.221
6,GGCATAAC,-0.0916
7,ACCTATAC,0.382
8,CTTCGATC,0.0841
9,AGCTGAGA,-0.232
10,CCCCATAC,0.174
11,GACGAGCC,-0.00056
12,CAATCTTA,0.065
13,GGTATACA,-0.0256
14,TAATTACA,-0.0323
15,AAGATCGC,0.148
16,GGATTTAC,0.00936
17,ACGAGCGT,0.386
18,TAGTACAA,0.00376
19,ACGACGCG,0.389
20,CAAACGAG,0.484
21,ACAACACT,0.0862
22,TCACCTGA,-0.284
23,AAACGGAT,0.37
24,AGTACGAG,0.428
25,ACGACGCC,0.306

row,Sequence,PBM E-score
1,AGCGTATG,0.268
2,CGTGCATA,-0.0557
3,AACGAAAG,0.383
4,CCAATCGG,-0.174
5,CCAAGTGG,-0.186
6,CTGGCGAA,-0.174
7,CGTATGCC,0.372
8,AATATCTG,-0.124
9,ACGAGAAA,0.349
10,GCCTCCGC,-0.121
11,ACCGTATA,0.478
12,AAGATGCC,0.00959
13,AAACGGTA,0.367
14,CTTGCAGA,-0.17
15,GCAAACAC,-0.00637
16,AGATAAGA,0.0794
17,ATCATACG,0.383
18,AGTGCCAT,-0.133
19,GCAACTGA,0.0086
20,ACGTCGTC,0.206
21,TACATCGA,0.038
22,CGGTACCA,-0.0953
23,AGAACGAC,0.391
24,GCGAACCA,0.164
25,GTATCGAA,0.142

row,Sequence,PBM E-score
1,GATGATAC,0.0998
2,ACCGACGT,0.238
3,CTTACGCC,0.0225
4,CCCAGCCC,-0.217
5,ACCATACA,-0.0345
6,CGCGTATC,0.253
7,CATACCCC,-0.0287
8,CCCATACG,0.407
9,CCAACGAC,0.0191
10,GAGTATAC,0.315
11,GTAACCGA,0.322
12,ACTCTGGG,-0.181
13,AAAGAATT,-0.0689
14,AAAACCAC,-0.0422
15,CGATATGC,0.149
16,ATACGTAT,0.372
17,GCGTACCA,0.215
18,CCGTTCCG,0.323
19,AACGAGGA,0.428
20,ATTGTACC,0.115
21,CGTACGAA,0.444
22,CACTGTGC,-0.118
23,GGATACGA,0.463
24,AACCTCGA,0.0605
25,AAACAGGA,-0.139

row,Sequence,PBM E-score
1,CTCCGTAC,0.376
2,TATCGTAA,0.384
3,ACTCGTAA,0.433
4,ACGTTTCA,0.116
5,CTAACGAG,0.343
6,GGTACACC,0.0641
7,GCCGTACC,0.379
8,CCAATAGC,-0.22
9,AAGCTTCG,0.145
10,ACCGACGG,0.108
11,TACGACAA,0.46
12,CATAATCC,-0.0711
13,GCCGCGTA,0.271
14,AGCGCTTG,-0.188
15,CCATTTCA,-0.241
16,GTTGTTTA,0.0127
17,AGACGAGC,0.206
18,ATCTACGA,0.313
19,ATTATACG,0.482
20,TACGACTA,0.437
21,ACGAGGCC,0.381
22,CTAAGCTC,-0.201
23,CGCCGTAG,0.0712
24,TCGCACGA,0.0732
25,CAAAACGA,0.31

row,Sequence,PBM E-score
1,CGTACATA,0.415
2,ACCGGCCC,0.0253
3,CGCGTAAA,0.354
4,CTGTACTC,0.00852
5,GCAGTTTA,0.0629
6,CAGATACC,-0.184
7,AACGAGAA,0.422
8,AGTGTACA,-0.0815
9,ACACTGTA,0.106
10,CCAAGAAG,-0.227
11,CAGAAAGA,-0.00388
12,ATAGTTTC,-0.0466
13,TCATACAA,0.0325
14,AGACGGGG,-0.147
15,CGTACGAG,0.465
16,CGGAACGC,0.243
17,TCCCTCGA,-0.0965
18,ACACCGAG,-0.024
19,AGACCGTA,0.287
20,ATTTGCAA,0.0573
21,CCTCGTAC,0.477
22,AAAACTAC,0.137
23,GGCAGTTA,-0.21
24,CCCGCCAA,0.00973
25,ATAACGTG,0.0885

row,Sequence,PBM E-score
1,ACGAGCGG,0.369
2,CCGATCTC,-0.136
3,GGCTCGTA,0.472
4,GAACTGCA,-0.0845
5,CATTTACC,-0.152
6,AAAATCTG,-0.0273
7,CGATACGA,0.464
8,ACTCCAAG,-0.152
9,AGACGAAT,0.0524
10,GCAAGGAC,-0.135
11,ACGAGGCT,0.406
12,ACGTTCCA,0.116
13,GCCGTAAA,0.385
14,AACGATAA,0.381
15,AAAACGAT,0.265
16,CGCGTAAG,0.205
17,GGAACTGA,-0.0729
18,ACGATCGG,0.295
19,GGTTACGA,0.408
20,ATGAACGC,0.14
21,AACAAACG,0.353
22,TTAACGAA,0.448
23,AACAGTTA,-0.135
24,CTTTATAC,0.303
25,ACGAGTAA,0.348

row,Sequence,PBM E-score
1,GACGACCA,0.071
2,AAGCCAGA,-0.2
3,CCTACGAC,0.232
4,CGTATAGA,0.48
5,TCAGACAA,-0.17
6,CCTTTACG,0.418
7,AGTATAAC,0.172
8,ACGAAACT,0.382
9,AGCATCCG,0.106
10,TCGACGAA,-0.018
11,CTTGATCA,-0.14
12,ACTCGACC,-0.0381
13,GGCGTATA,0.434
14,GGGAACGA,0.466
15,AAGGTGGC,-0.0337
16,CTCGTCGC,0.0828
17,CCTATACG,0.487
18,ACGTACGC,0.254
19,CCATGGAC,-0.201
20,GGACTACA,-0.219
21,ACGATACA,0.279
22,GGGTCGAA,0.0267
23,AAAAGCGA,0.175
24,GTTTCGAA,0.0998
25,CTACCATC,0.00378

row,Sequence,PBM E-score
1,TAGAATGA,-0.263
2,CGTATCAA,0.37
3,CACAAACA,-0.0461
4,ATCATACA,0.0941
5,GCACCGTA,0.371
6,CTTCTTAA,0.0092
7,CCATCAAG,-0.12
8,AGAGATGA,-0.204
9,ACCATTAC,0.17
10,ACTCGTCA,-0.0246
11,TCGAGCCA,-0.0555
12,AGTTTGGA,-0.014
13,CTATATAC,0.358
14,CTCGAGCC,0.135
15,GATGGGAC,-0.0558
16,AGGGTGAC,-0.128
17,AGCTAATC,-0.0679
18,GTTCTCCA,-0.109
19,CTGTCGTC,0.00126
20,CGAACAAA,0.183
21,CCGAGGTA,0.125
22,TCCGTAAA,0.357
23,GATCGTAA,0.396
24,CGTATGAG,0.415
25,CCAACGAA,0.109

row,Sequence,PBM E-score
1,CTAAGTTC,-0.0418
2,ACGTACAA,0.309
3,ATACGAAT,0.459
4,AGATGAAT,-0.206
5,CGTTGCTA,0.0827
6,CACGAAGA,0.0935
7,AGCTCGTA,0.473
8,CGATCGAA,0.24
9,AGGGTCCC,-0.229
10,CCGAGTAC,0.196
11,CACTCGTA,0.455
12,AGACGGCA,-0.162
13,AAAGAGTT,-0.235
14,CAGTAACA,-0.0459
15,AATACTAG,0.00488
16,ACCGAACG,0.269
17,AACGCTAT,0.0885
18,AGTATAAG,0.261
19,GAGTGAGA,-0.214
20,AGCAGCAC,-0.113
21,AATATACA,0.0677
22,GCACGTAC,0.227
